The results in this text go back to PubChem BioAssay.

Concanavalin-A (Canavalia ensiformis), sequence (P02866 whole entry, looked up): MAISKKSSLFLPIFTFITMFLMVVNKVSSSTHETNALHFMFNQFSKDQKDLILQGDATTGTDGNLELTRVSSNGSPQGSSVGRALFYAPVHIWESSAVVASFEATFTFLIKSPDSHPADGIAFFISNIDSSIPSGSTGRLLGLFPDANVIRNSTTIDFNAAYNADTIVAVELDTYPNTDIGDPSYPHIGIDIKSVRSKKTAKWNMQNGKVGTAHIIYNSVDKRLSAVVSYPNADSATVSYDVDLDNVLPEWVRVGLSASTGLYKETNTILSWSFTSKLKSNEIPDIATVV

The first test has as its target Concanavalin-A (Canavalia ensiformis) (UniProt P02866). In words: compounds binding concanavalin A lectin – biochemical, small-molecule microarray, Alexa647 label, 635 nm, artefact control for SMM control protein annotation, primary screen (AID 1127).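 Also: z combines 667 nm emission intensity with signal-to-noise across three replicate slides.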 The note with it: ConA-A647 binding fluorescence, higher = more signal.
For the molecule `Cc1ccc(S[C@]2(C(=O)NCCCN(C)C)CC(=O)N(Cc3ccccc3)[C@@H]2c2ccc(CO)cc2I)cc1`, the composite z-score stood at 0.362.
On the same count and under the same terms, to `COc1ccc([C@H]2C[C@H]3C(Br)=C[C@]2(OC)C(=O)[C@]32CO2)cc1` belongs 0.0428; to `COC(=O)[C@H]1[C@@H]2COc3ccccc3[C@H]2N[C@H]1C(=O)OC`, 0.548.
With `C=CC[C@]1(C(N)=O)N=C(c2ccc(OCCCO)cc2)O[C@H]1c1ccccc1CN=[N+]=[N-]`, the composite z-score turned out to be 0.885.
Same read-out and setting: as for `CC(C)[Si](OCC[C@H]1O[C@]2(C(=O)N(Cc3ccccc3)c3ccccc32)[C@@H](C)[C@@H]1[Si](C)(C)O)(C(C)C)C(C)C`, the figure is 0.367; as for `CC(C)[Si](OCCCNS(=O)(=O)c1ccc(Br)cc1)(C(C)C)C(C)C`, 1.08; as for `C=CCOC(=O)[C@@H]1[C@H]2C(=O)O[C@H](c3ccccc3)[C@H](c3ccccc3)N2[C@H](c2ccc(OCCOC(=O)[C@H]3C[C@H]4C(=O)N[C@@H](CCCCNC(C)=O)C(=O)N4[C@H]3c3ccc(O)cc3)cc2)[C@@]12C(=O)Nc1ccc(I)cc12`, 0.499.
The same measure, in the same setting: to `C[C@]1(C(=O)NCCN2CCOCC2)c2ccccc2C(=O)N(Cc2ccccc2)[C@H]1c1ccc(CO)cc1` belongs 0.657.
Still for that read-out and setting: as for `C=CCN(C(=O)C1N(c2ccc(CCO)cc2)C(=O)C2C(C(=O)O)C3C=CC21O3)C(C)(C)C` (configuration not stated), the figure is -3.08; as for `CCOC(=O)C[C@H]1[C@H](OC(=O)Cc2ccc3c(c2)OCO3)[C@@H](NC(=O)c2ccc3ccccc3c2)c2cc(OCCCO)ccc2N1C(=O)Cc1ccc(OC)cc1`, 0.684.
The molecule `COc1ccc([Si](C)(C)[C@H]2[C@H](CCO)O[C@@]3(C(=O)N(Cc4ccc(N5CCCCC5=O)cc4)c4ccccc43)[C@@H]2C)cc1` had a composite z-score of 1.12.
The same measure, in the same setting: as for `COc1cc(CO)cc(I)c1O[C@H]1C=C(C(=O)NCCO)C[C@@H](N(CC2CCCCC2)C(=O)c2cc3ccccc3oc2=O)[C@@H]1O`, the figure is 0.358.
Still for that read-out and setting: as for `COC(=O)C1=CC(c2ccc(CO)cc2)=CC(C2CC2)N(Cc2sc3ccccc3c2Cl)C=C1C(=O)OC` (configuration not stated), the figure is 1.16; as for `CSCC[C@@H]1NC(=O)CC=C[C@@H](C)COC(=O)[C@H](CCSC)NC(=O)CC=C[C@@H](C)COC1=O`, -0.796.
Still for that read-out and setting: as for `COC(=O)[C@@]1(Cc2ccc(OC)cc2)[C@H]2c3cc(C(=O)N(C)C)n(CCc4ccc(OC)c(Br)c4)c3C[C@H]2CN1C(=O)c1ccccc1`, the figure is 1.2.
`COCC(=C=CC[C@H](O)c1ccc(OCCO)cc1)C[C@H](O)c1ccccn1` gave a composite z-score of 0.0109.
On the same count and under the same terms, as for `O=C(NCc1ccccc1)[C@@]1(Cc2ccccc2)COC(c2ccc(OCCCO)cc2)=N1`, the figure is 0.865.
On the same count and under the same terms, to `CO[C@@H]1COC(=O)[C@H](C)NC(=O)CC=C[C@@H](C)[C@H](OC)COC(=O)[C@H](C)NC(=O)CC=C[C@H]1C` belongs 0.44; to `CCCC=C(CCC)[C@@H](NS(=O)(=O)c1ccc(C(F)(F)F)cc1)c1ccc(-c2ccccc2)cc1`, 0.882; to `CC(C)(C)OC(=O)CC[C@]1(C(=O)N2CCCCC2)N=C(c2ccc(OCCCO)cc2)O[C@H]1c1ccccc1`, 1.13.
On the same count and under the same terms, as for `CC(=O)NCCCC[C@@H]1NC(=O)[C@@H]2C[C@H](C(=O)NCCCCCNC(=O)CS)[C@H](c3ccc(O)cc3)N2C1=O`, the figure is -0.579; as for `C=CCC(OC(C)=O)[C@@H]1[C@@H](N(Cc2ccc(-c3cccc(C(F)(F)F)c3)o2)C(=O)Cc2ccc(F)cc2)c2cc(OCCCO)ccc2N1C(=O)c1ccc(-c2ccccc2)cc1` (some centres not stated), -1.04.
Molecule `CO[C@]12C=C(Br)[C@@H](C[C@@H]1c1ccccc1)[C@@]1(CO1)C2=O` yielded a composite z-score of 0.0193.
Still for that read-out and setting: as for `COCCOC(=O)N1C(=O)[C@@]2(c3cc(C#CCC(C(=O)OC)C(=O)OC)ccc31)[C@H](c1ccccc1OCCO)N1[C@H](c3ccccc3)[C@H](c3ccccc3)OC(=O)[C@H]1[C@@H]2C(=O)N1CCCCCCC1`, the figure is 1.02; as for `CCOC(=O)C1=CC[C@@H](c2ccccc2)N(S(=O)(=O)c2ccc(C)cc2)[C@H]1C`, 1.05.
Take `O=C1c2ccccc2[C@](Cc2ccccc2I)(C(=O)NCC(F)(F)F)[C@H](c2ccc(CO)cc2)N1Cc1ccccc1C(F)(F)F`: the composite z-score was 0.609.

Tested on in another test: not listed separately
In words: compounds binding Alexa647 anti-His antibody – biochemical, small-molecule microarray, 635 nm fluorescence, artefact control for SMM control protein annotation, primary screen (AID 1128).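 Also: score merges feature fluorescence with signal-to-noise for each printed compound spot.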 The note with it: higher = more signal.
In turn, `CCCC=C(CCC)[C@@H](NS(=O)(=O)c1ccc(-c2ccccc2)cc1)c1ccc(C(=O)OC)cc1` gave a composite z-score of 0.5.
Same read-out and setting: as for `COc1ccc([Si](C)(C)[C@@H]2[C@@H](CC(=O)N(CCO)Cc3ccccc3)O[C@]3(C(=O)N(Cc4cccc(N5CCC5=O)c4)c4ccccc43)[C@H]2C)cc1`, the figure is 0.863.
On the same count and under the same terms, to `CCC1=C2CN(Cc3ccccc3Br)[C@@H]([C@@H](O)Cc3ccccc3)C2C=CCC1` (some centres not stated) belongs 1.23.
Same read-out and setting: as for `CO[C@H]1COC(=O)[C@H](C)COC(=O)[C@H](Cc2ccccc2)NC(=O)CC=C[C@H]1C`, the figure is -0.384; as for `Cc1ccc(S[C@]2(C(=O)NC3CC3)CC(=O)N(Cc3cc(C(F)(F)F)cc(C(F)(F)F)c3)[C@@H]2c2ccc(CO)cc2)cc1`, 1.79; as for `CCCC[C@@H]1C[C@H]1[C@@H](NC(=O)c1cccs1)c1ccc(Cl)cc1`, -0.492.
On to `COC(=O)C(CC#Cc1ccc2c(c1)[C@]1(C(=O)N2)[C@H](C(=O)N2CCCCCCC2)[C@H]2C(=O)O[C@H](c3ccccc3)[C@H](c3ccccc3)N2[C@@H]1c1ccc(O)cc1)C(=O)OC`, for which the composite z-score is -0.231.
The same measure, in the same setting: as for `CC(C)N1CC=CC23O[C@@H]4/C=C\CCCOC(=O)C4[C@H]2C(=O)N(CCO)[C@@H]3C1=O` (some centres not stated), the figure is -0.548; as for `O=C1O[C@H](c2ccccc2)[C@H](c2ccccc2)N2[C@H]1[C@@H](C(=O)NC[C@H](O)c1ccccc1)[C@]1(C(=O)Nc3ccc(C#CC4=CCCCC4)cc31)[C@H]2c1ccc(OCCO)cc1`, 0.879; as for `Cc1ccc(S[C@]2(C(=O)NC(C)C)CC(=O)N(C3Cc4ccccc4C3)[C@@H]2c2ccc(CO)cc2)cc1`, 2.13.
In turn, `Cc1ccc(S[C@]2(C(=O)NCCCN(C)C)CC(=O)N(Cc3ccccc3)[C@@H]2c2ccc(CO)cc2I)cc1` registered a composite z-score of 0.412.
`COc1ccc([C@H]2C[C@H]3C(Br)=C[C@]2(OC)C(=O)[C@]32CO2)cc1` had a composite z-score of 1.2.
Still for that read-out and setting: to `COC(=O)[C@H]1[C@@H]2COc3ccccc3[C@H]2N[C@H]1C(=O)OC` belongs -0.0432; to `C=CC[C@]1(C(N)=O)N=C(c2ccc(OCCCO)cc2)O[C@H]1c1ccccc1CN=[N+]=[N-]`, 3.2.
As for `CC(C)[Si](OCC[C@H]1O[C@]2(C(=O)N(Cc3ccccc3)c3ccccc32)[C@@H](C)[C@@H]1[Si](C)(C)O)(C(C)C)C(C)C`, the composite z-score is -0.197.
The same measure, in the same setting: to `CC(C)[Si](OCCCNS(=O)(=O)c1ccc(Br)cc1)(C(C)C)C(C)C` belongs 0.479; to `C=CCOC(=O)[C@@H]1[C@H]2C(=O)O[C@H](c3ccccc3)[C@H](c3ccccc3)N2[C@H](c2ccc(OCCOC(=O)[C@H]3C[C@H]4C(=O)N[C@@H](CCCCNC(C)=O)C(=O)N4[C@H]3c3ccc(O)cc3)cc2)[C@@]12C(=O)Nc1ccc(I)cc12`, 1.21.
Still for that read-out and setting: as for `C[C@]1(C(=O)NCCN2CCOCC2)c2ccccc2C(=O)N(Cc2ccccc2)[C@H]1c1ccc(CO)cc1`, the figure is 1.6; as for `C=CCN(C(=O)C1N(c2ccc(CCO)cc2)C(=O)C2C(C(=O)O)C3C=CC21O3)C(C)(C)C` (configuration not stated), -1.51.
Same read-out and setting: as for `CCOC(=O)C[C@H]1[C@H](OC(=O)Cc2ccc3c(c2)OCO3)[C@@H](NC(=O)c2ccc3ccccc3c2)c2cc(OCCCO)ccc2N1C(=O)Cc1ccc(OC)cc1`, the figure is -0.708.
On to `COc1ccc([Si](C)(C)[C@H]2[C@H](CCO)O[C@@]3(C(=O)N(Cc4ccc(N5CCCCC5=O)cc4)c4ccccc43)[C@@H]2C)cc1`, for which the composite z-score stood at 1.91.
On the same count and under the same terms, to `COc1cc(CO)cc(I)c1O[C@H]1C=C(C(=O)NCCO)C[C@@H](N(CC2CCCCC2)C(=O)c2cc3ccccc3oc2=O)[C@@H]1O` belongs 0.309; to `COC(=O)C1=CC(c2ccc(CO)cc2)=CC(C2CC2)N(Cc2sc3ccccc3c2Cl)C=C1C(=O)OC` (configuration not stated), 3.42.
Still for that read-out and setting: to `CSCC[C@@H]1NC(=O)CC=C[C@@H](C)COC(=O)[C@H](CCSC)NC(=O)CC=C[C@@H](C)COC1=O` belongs -0.158; to `COC(=O)[C@@]1(Cc2ccc(OC)cc2)[C@H]2c3cc(C(=O)N(C)C)n(CCc4ccc(OC)c(Br)c4)c3C[C@H]2CN1C(=O)c1ccccc1`, 2.28; to `COCC(=C=CC[C@H](O)c1ccc(OCCO)cc1)C[C@H](O)c1ccccn1`, -0.0301.
On the same count and under the same terms, as for `O=C(NCc1ccccc1)[C@@]1(Cc2ccccc2)COC(c2ccc(OCCCO)cc2)=N1`, the figure is 2.46; as for `CO[C@@H]1COC(=O)[C@H](C)NC(=O)CC=C[C@@H](C)[C@H](OC)COC(=O)[C@H](C)NC(=O)CC=C[C@H]1C`, 0.284; as for `CCCC=C(CCC)[C@@H](NS(=O)(=O)c1ccc(C(F)(F)F)cc1)c1ccc(-c2ccccc2)cc1`, 0.826.
As to `CC(C)(C)OC(=O)CC[C@]1(C(=O)N2CCCCC2)N=C(c2ccc(OCCCO)cc2)O[C@H]1c1ccccc1`, the composite z-score worked out at 1.81.
The same measure, in the same setting: to `CC(=O)NCCCC[C@@H]1NC(=O)[C@@H]2C[C@H](C(=O)NCCCCCNC(=O)CS)[C@H](c3ccc(O)cc3)N2C1=O` belongs 0.133; to `C=CCC(OC(C)=O)[C@@H]1[C@@H](N(Cc2ccc(-c3cccc(C(F)(F)F)c3)o2)C(=O)Cc2ccc(F)cc2)c2cc(OCCCO)ccc2N1C(=O)c1ccc(-c2ccccc2)cc1` (some centres not stated), -0.656.
Same read-out and setting: to `CO[C@]12C=C(Br)[C@@H](C[C@@H]1c1ccccc1)[C@@]1(CO1)C2=O` belongs -0.22; to `COCCOC(=O)N1C(=O)[C@@]2(c3cc(C#CCC(C(=O)OC)C(=O)OC)ccc31)[C@H](c1ccccc1OCCO)N1[C@H](c3ccccc3)[C@H](c3ccccc3)OC(=O)[C@H]1[C@@H]2C(=O)N1CCCCCCC1`, 1.75; to `CCOC(=O)C1=CC[C@@H](c2ccccc2)N(S(=O)(=O)c2ccc(C)cc2)[C@H]1C`, 1.18.
Still for that read-out and setting: as for `O=C1c2ccccc2[C@](Cc2ccccc2I)(C(=O)NCC(F)(F)F)[C@H](c2ccc(CO)cc2)N1Cc1ccccc1C(F)(F)F`, the figure is 0.722.
